HPGD block = HPGD (human) dehydrogenase inhibition; purified HPGD, NADH fluorescence kinetic, PGE2 substrate; 4.3% of 150,000 active; Potency, µM, hits mostly inhibitors; P15428; active = well fitted inhibition curve with a large enough effect, not every such curve was filed as active; inconclusive = small, poorly fitted or top-dose-only effect, or another doubt; inactive = no such curve, though single readings can be large or run the other way
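20 nM HPGD preincubated 15 min at room temperature with compound in 50 mM Tris-HCl pH 8, 0.01% Tween 20. Started with 1 mM NAD+ and 30 uM prostaglandin E2; NADH fluorescence (360/450 nm) read 5 times over 30-s intervals, last minus first.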
Tau fibril ThT = inhibitors of human tau fibril formation, thioflavin T binding; 2.1% of 270,000 active; P10636; recombinant tau K18 P301L, heparin-induced fibrillization, ThT fluorescence; AID 1460; Potency, µM (series often up to 57.4 µM), usual class: inhibitors; also: nearly all actives have a fitted effect of over 55% in size
Target sequence (P10636 561-689 P618L limits assumed): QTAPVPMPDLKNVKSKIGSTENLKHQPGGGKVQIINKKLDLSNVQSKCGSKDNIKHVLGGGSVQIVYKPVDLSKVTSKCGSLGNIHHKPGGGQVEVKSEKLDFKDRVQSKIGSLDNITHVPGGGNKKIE
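In this qHTS, human K18 P301L tau is incubated with compound and heparin for 6 hr at 37 C, and Thioflavin T fluorescence then reports fibril load.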
JMJD2E inh = blocks human JMJD2E demethylase activity; B2RXH2; JMJD2E catalytic domain, FDH-coupled NADH fluorescence (FDH is formaldehyde dehydrogenase); Potency, µM (doses to about 57.1 µM), most hits filed as inhibitors; 1.6% of 230,000 active; AID 2147; active = well fitted inhibition curve with a large enough effect, not every such curve was filed as active; inconclusive = small, poorly fitted or top-dose-only effect, or another doubt; inactive = no such curve, though single readings can be large or run the other way; also: nearly all actives have a fitted effect of over 50% in size
Target sequence (B2RXH2 1-337 limits assumed): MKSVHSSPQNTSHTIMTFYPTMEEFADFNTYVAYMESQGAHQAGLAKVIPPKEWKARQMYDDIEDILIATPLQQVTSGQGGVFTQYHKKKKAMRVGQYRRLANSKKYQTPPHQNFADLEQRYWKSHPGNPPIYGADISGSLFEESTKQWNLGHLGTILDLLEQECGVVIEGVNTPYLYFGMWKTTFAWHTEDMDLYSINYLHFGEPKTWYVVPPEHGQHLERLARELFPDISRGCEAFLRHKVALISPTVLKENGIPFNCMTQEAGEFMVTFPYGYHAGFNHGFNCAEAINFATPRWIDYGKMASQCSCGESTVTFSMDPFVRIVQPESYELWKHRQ
Tau fluor counter = counter-screen for tau fibril formation inhibitors; 0.93% of 280,000 active; AID 1463; tau K18 P301L (four-repeat tau fragment) Alexa594 fluorescence, heparin fibrillization; Potency, µM (titrated, usually from 57.7 µM); also: nearly all actives have a fitted effect of over 55% in size
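Human K18 P301L tau (15 uM unlabeled plus 0.24 uM Alexa 594-labeled, final) in 100 mM sodium acetate pH 7 was mixed with compound and 20 uM heparin and incubated 6 hr at 37 C.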
Tau fibril FP = tau fibrillization inhibition (FP). P10636. Potency, µM (highest dose often 57.7 µM), actives largely listed as inhibitors. K18 P301L tau heparin fibrillization, Alexa594 FP, 6 h. 0.39% of 280,000 active; also: nearly all actives have a fitted effect of over 55% in size
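Steps: dispense K18 P301L tau (15 uM plus 0.24 uM Alexa 594 tracer, final) in pH 7 sodium acetate; add compound; add heparin (20 uM final); incubate 6 hr, 37 C; add ThT (30 uM final); after 1 hr ambient, read FP.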
ALDH1A1 block = inhibitors of human aldehyde dehydrogenase 1A1; P00352; Purified ALDH1A1, NADH fluorescence, propionaldehyde substrate; Potency, µM (series often up to 75.3 µM), actives largely listed as inhibitors; 7.3% of 220,000 active; AID 1030; active = well fitted inhibition curve with a large enough effect, not every such curve was filed as active; inconclusive = small, poorly fitted or top-dose-only effect, or another doubt; inactive = no such curve, though single readings can be large or run the other way
Numbers stand for hits; i = inactive; ? = inconclusive; nt = not tested or not shown; [ ] = remark or other dose. A selection: hits, their analogues and other compounds. The true share with any hit is near 9.9%. Unless noted, calls follow the shape of the dose curve; as a rule, active = well fitted curve in the direction sought with a large enough effect; inconclusive = small, poorly fitted or top-dose-only effect, or another doubt; inactive = no such curve, though single readings can be large; an effect the other way counts as inactive or inconclusive.

SMILES | HPGD block | Tau fibril ThT | JMJD2E inh | Tau fluor counter | Tau fibril FP | ALDH1A1 block
COC(=O)Cn1c(=NC(=O)c2ccc(Cl)s2)sc2cc(C)ccc21 | ? | i | i | i | i | ?
CCC(C)NC(=O)CSc1nc2cc3c(cc2c(=O)n1CCCC(=O)NCCc1ccc(OC)c(OC)c1)OCO3 (stereo unspecified) | nt | i | nt | i | i | nt
Cc1ccc2c(c1)NC(c1cccs1)C1=C(CC(C)(C)CC1=O)N2 (stereo unspecified) | nt | i | i | i | i | i
COc1ccc2c(=O)c3c(=O)n(Cc4ccco4)c(-c4ccco4)nc3oc2c1 | 22µM | 28µM | ? | ? | i | ?
O=c1c2ccccc2cnn1Cc1n[nH]c(=S)n1-c1ccccc1Cl | ? | i | i | i | i | 31.6µM
COc1ccccc1CN(CC(=O)NCC1CCCO1)C(=O)CNS(=O)(=O)c1ccc(C)cc1 (stereo unspecified) | i | i | i | i | i | 12.6µM
COc1ccc(OC)c(NC2=C(c3ccccc3)C(=O)c3ccccc32)c1 | nt | 14µM | nt | ? | i | nt
CCN(CC)c1ccc(CNc2ccc(Br)cn2)cc1 | i | i | ? | i | i | 7.1µM
CC1(C(=O)Nc2nnc(SCc3ccccc3)s2)Cc2ccccc2C(=O)O1 (stereo unspecified) | 28.2µM | i | i | i | i | ?
O=C(C1CCCN(S(=O)(=O)c2cnc[nH]2)C1)N(CCc1ccccc1)Cc1ccccc1 (stereo unspecified) | i | i | i | i | i | 11.2µM
CCOC(=O)c1c(-c2ccccc2)csc1NC(=O)CCN1C(=O)c2ccccc2C1=O | i | i | i | i | i | ?
COc1ccc(C(=O)CNc2ccccc2CO)cc1 | nt | ? | i | i | ? | 14.1µM
Cc1ccc(C)c(N2CCN(c3cc(C)nc4c(-c5ccc(Cl)cc5)c(C)nn34)CC2)c1 | nt | i | nt | i | i | nt
CCOc1ccc(NS(=O)(=O)c2ccc3[nH]c4c(c3c2)CCCC4)cc1 | nt | i | nt | 12.6µM[quencher] | i | nt
CCC(=O)N1CCc2cc(CNC(=O)c3ccc(OC)cc3)ccc21 | nt | i | nt | i | i | nt
Cn1c(CN2CCCC(C(=O)c3ccc4c(c3)OCO4)C2)nc2ccccc21 (stereo unspecified) | nt | i | ? | i | i | 28.2µM
O=C(CCl)N(c1ccccc1)c1c[nH]c2ccccc12 | nt | i | i | i | i | ?
C/C(N)=C(/C#N)C(=O)CSc1nc2ccccc2c(=O)n1-c1ccccc1C | i | i | i | i | i | 28.2µM
CC(C)=NO[C@@H](C)CN1CCCCc2nc(C)c(C)cc21 | nt | i[11.5 µM] | nt | i[11.6 µM] | i[11.6 µM] | i[13.5 µM]
CCc1ccc(S(=O)(=O)c2nnn3c2nc(Nc2ccc(F)cc2)c2cc(Cl)ccc23)cc1 | nt | i | nt | ? | 14.1µM | nt
Cc1ccc(OCC(=O)Nc2cccc(OCc3cc(=O)n4cccc(C)c4n3)c2)cc1C | nt | i | nt | i | i | nt
O=Nc1c(O)[nH]c2ccc(F)cc12 | nt | i | i | i | i | i
CN1CCc2nc(SCC(=O)Nc3ccc(F)cc3)c(C#N)cc2C1 | i | 14µM | ? | ? | i | ?
COc1ccc(C2C(C(=O)Nc3ccccc3)=C(C)Nc3c(C(=O)Nc4ccccc4)cnn32)cc1 (stereo unspecified) | nt | i | nt | ? | i | nt
CC(C)c1ccc(/C=C/C(=O)n2nnc3ccccc32)cc1 | i | 20µM | i | i | ? | i
SMILES | HPGD block | Tau fibril ThT | JMJD2E inh | Tau fluor counter | Tau fibril FP | ALDH1A1 block
Cc1cc(C(=O)COC(=O)C(C)NC(N)=O)c(C)n1Cc1ccco1 (stereo unspecified) | nt | i | i | i | i | i
CCc1nn(CCCC(=O)N2CCc3ccccc3C2)c(=O)c2cc3occc3n12 | 31.6µM | ? | ? | i | ? | ?
Cc1noc(C)c1S(=O)(=O)Nc1ccc(C(=O)N2CCC(C)CC2)cc1 | nt | i | i | i | i | i
CCN(c1ccccc1)S(=O)(=O)c1nnc(NC(=O)COc2ccc(OC)cc2)s1 | nt | ? | nt | i | i | nt
Clc1ccccc1-c1ccc2ncnc(NC3CCNCC3)c2c1 | nt | nt | nt | nt | nt | i
COC(=O)C1=C(C)Nc2nnnn2C1c1ccccc1Cl (stereo unspecified) | i | i | i | i | i | 2.5µM

Bioassay records as filed in PubChem BioAssay.
